Assay results as given in PubChem BioAssay (Tox21).
Where “and” joins values, the source holds several entries; their conditions need not be identical. Identical values can stand only once. Inconclusive results are not listed. The source holds several records for some structures; these can differ, active in one and inactive in another. Calls of active or inactive are those of the source. Unless noted, the call rests on the fitted dose curve; in most records, active means well fitted curve in the direction sought with a large enough effect in the repeat runs; inconclusive means weak or mixed curves; inactive means no such curve, though single readings can be large; an effect the other way counts as inactive or inconclusive.

Legend:
[1] = qHTS assay to identify small molecule antagonists of the glucocorticoid receptor (GR) signaling pathway - cell viability counter screen (AID 720693); further: nearly all actives have a fitted effect of over 55% in size; further: potency means the concentration at half of the fitted maximal effect
[2] = qHTS assay for identifying genotoxic compounds that show differential cytotoxicity against isogenic chicken DT40 cell lines with known DNA damage response pathways - wild type cell line (AID 743012); further: nearly all actives have a fitted effect of over 60% in size; further: potency means the concentration at half of the fitted maximal effect
How it was run: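 300 wt DT40 cells/well; cpd (DMSO) pintool-transferred after ~0.5 h at 37 C/5% CO2; 40 h incubation; CellTiter-Glo added, 30 min RT; luminescence read.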

[3] = qHTS assay for identifying genotoxic compounds that show differential cytotoxicity against isogenic chicken DT40 cell lines with known DNA damage response pathways - Rev3 mutant cell line (AID 743014); further: nearly all actives have a fitted effect of over 55% in size; further: potency means the concentration at half of the fitted maximal effect
[4] = qHTS assay for identifying genotoxic compounds that show differential cytotoxicity against isogenic chicken DT40 cell lines with known DNA damage response pathways - Rad54/Ku70 mutant cell line (AID 743015); further: nearly all actives have a fitted effect of over 60% in size; further: potency means the concentration at half of the fitted maximal effect
[5] = qHTS assay to identify small molecule antagonists of the androgen receptor (AR) signaling pathway - cell viability counter screen (AID 743033; further: nearly all actives have a fitted effect of over 45% in size; further: potency means the concentration at half of the fitted maximal effect)
[6] = qHTS assay to identify small molecule antagonists of the androgen receptor (AR) signaling pathway using the MDA cell line - cell viability counter screen (AID 743041; further: nearly all actives have a fitted effect of over 45% in size; further: potency means the concentration at half of the fitted maximal effect)
How it was run: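 Compound exposure lasted 16 h at 37C in MDA-kb2 AR-luc cells stimulated with R1881. Protease-based CellTiter-Fluor reagent was applied for the final 30 min and fluorescence measured.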

[7] = molecular target: Androgen receptor (Homo sapiens) (UniProt P10275); experiment: qHTS assay to identify small molecule agonists of the androgen receptor (AR) signaling pathway using the MDA cell line (AID 743040; further: nearly all actives have a fitted effect of over 20% in size); settings: MDA-kb2 AR-luc cells, MMTV luciferase, 16 h; activity change: at 70.3 µM (top of the series), stronger effect = higher value
Chain of Androgen receptor (Homo sapiens) (P10275 whole entry, looked up): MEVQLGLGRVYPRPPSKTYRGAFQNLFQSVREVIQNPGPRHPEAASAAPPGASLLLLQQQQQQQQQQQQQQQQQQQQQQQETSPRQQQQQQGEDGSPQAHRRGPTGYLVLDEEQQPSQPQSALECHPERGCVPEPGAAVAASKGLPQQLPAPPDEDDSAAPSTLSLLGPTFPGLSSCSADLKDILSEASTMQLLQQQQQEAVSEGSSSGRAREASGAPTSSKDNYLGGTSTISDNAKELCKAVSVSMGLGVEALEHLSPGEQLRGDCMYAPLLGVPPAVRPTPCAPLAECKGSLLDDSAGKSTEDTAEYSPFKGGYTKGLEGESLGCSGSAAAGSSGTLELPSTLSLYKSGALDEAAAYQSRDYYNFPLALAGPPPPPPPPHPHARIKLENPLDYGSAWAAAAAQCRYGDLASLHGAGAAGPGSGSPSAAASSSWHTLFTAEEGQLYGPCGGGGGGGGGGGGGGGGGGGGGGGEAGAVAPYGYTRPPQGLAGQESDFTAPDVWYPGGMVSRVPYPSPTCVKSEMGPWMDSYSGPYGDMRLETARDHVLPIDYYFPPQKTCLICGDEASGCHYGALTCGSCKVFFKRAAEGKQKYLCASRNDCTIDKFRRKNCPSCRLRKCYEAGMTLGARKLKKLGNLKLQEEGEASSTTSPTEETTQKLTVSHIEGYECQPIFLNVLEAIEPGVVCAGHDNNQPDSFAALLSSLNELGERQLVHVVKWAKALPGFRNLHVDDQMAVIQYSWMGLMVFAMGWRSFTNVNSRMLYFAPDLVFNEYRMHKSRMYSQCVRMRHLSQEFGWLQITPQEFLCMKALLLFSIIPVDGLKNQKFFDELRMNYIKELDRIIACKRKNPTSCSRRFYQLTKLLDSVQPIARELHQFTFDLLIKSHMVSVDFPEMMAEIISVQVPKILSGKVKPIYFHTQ
How it was run: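 Testing was done with the MDA-kb2 AR-luc line, a human breast carcinoma stably transfected with MMTV-luciferase containing AR and GR response elements. Cells were exposed 16 h at 37C before ONE-Glo luminescence detection.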

[8] = molecular target: Androgen receptor (Homo sapiens) (UniProt P10275); experiment: qHTS assay to identify small molecule antagonists of the androgen receptor (AR) signaling pathway using the MDA cell line (AID 743042; further: nearly all actives have a fitted effect of over 55% in size; further: potency means the concentration at half of the fitted maximal effect)
How it was run: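 MDA-kb2 breast carcinoma cells carrying MMTV-luciferase (AR/GR responsive) were co-treated with compounds and the agonist R1881 for 16 h at 37C. Inhibition read as ONE-Glo luminescence; CellTiter-Fluor fluorescence measured in parallel for cytotoxicity.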

[9] = molecular target: Androgen receptor (Homo sapiens) (UniProt P10275); experiment: qHTS assay to identify small molecule antagonists of the androgen receptor (AR) signaling pathway (AID 743035; active means well fitted inhibition curve with a large enough effect in the signal ratio in the repeat runs, not every such curve was filed as active; the % refers to the signal ratio)
How it was run: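 In this cell-based reporter screen, compounds were tested in concentration series against R1881-activated HEK293 cells expressing beta-lactamase under UAS control; after 16 h at 37C, FRET substrate was added and fluorescence read 2 h later.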

[10] = molecular target: Androgen receptor (Homo sapiens) (UniProt P10275); experiment: qHTS assay to identify small molecule agonists of the androgen receptor (AR) signaling pathway (AID 743036; active means well fitted activation curve with a large enough effect in the signal ratio in the repeat runs, with a control signal flat, not every such curve was filed as active; the % refers to the signal ratio)
How it was run: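 In this Tox21 qHTS, 2,000 HEK293 AR-bla cells per well were incubated with compounds for 16 h at 37C and 5% CO2. Fluorescence intensity was recorded 2 h after adding LiveBLAzer B/G FRET substrate at room temperature.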

Measured: Potency

Cc1ccc(N)c(C)c1
inactive: [1] | [2] | [3] | [4] | [5] | [6]

c1ccc2sc(SNC3CCCCC3)nc2c1
inactive: [1] | [5] | [6]
inactive and 54.5 µM (active): [4]
inactive and 61.1 µM (active): [2] | [3]

C[N+](C)(C)CCOC(=O)C(O)(c1ccccc1)c1ccccc1
inactive: [1] | [2] | [3] | [4] | [5] | [6]

N#CC(C#N)=C(C#N)C#N
inactive: [1] | [2] | [3] | [4] | [5] | [6]

CCCC[P+](CC)(CCCC)CCCC (tested in a mixture with another compound)
inactive: [1] | [5] | [6]
active: [2] 27.5 µM | [3] 17.4 µM | [4] 12.3 µM

Cc1ncc(C[n+]2csc(CCO)c2C)c(N)n1
inactive: [1] | [2] | [3] | [4] | [5] | [6]

O=S(=O)(Cl)Cl
inactive: [1] | [2] | [3] | [4] | [5] | [6]

COc1ccc(C(O)(c2cncnc2)C2CC2)cc1 (stereo not given)
inactive: [1] | [2] | [3] | [4] | [5] | [6]

O=[N+]([O-])c1cc(Cl)c(Cl)cc1Cl
inactive: [1] | [2] | [3] | [4] | [5] | [6]

O=C1CC[C@@]2(O)[C@H]3Cc4ccc(O)c5c4[C@@]2(CCN3CC2CC2)[C@H]1O5
inactive: [1] | [2] | [3] | [4] | [5] | [6]

CCCCCCCCn1sccc1=O
active: [2] 4.87 µM and 454 nM | [3] 2.17 µM and 719 nM | [4] 3.07 µM and 1.02 µM | [5] 4.37 µM and 20.4 µM | [6] 36 µM
inactive: [1]

CCCCOC(=O)CCC(=O)OCCCC
inactive: [1] | [2] | [3] | [4] | [5] | [6]

CCCCCl
inactive: [1] | [2] | [3] | [4] | [5] | [6]

C[N+]1(CCC(C(N)=O)(c2ccccc2)c2ccccc2)CCCCC1
inactive: [1] | [2] | [3] | [4] | [5] | [6]

CON(C)C(=O)Nc1ccc(Cl)cc1
inactive: [1] | [2] | [3] | [4] | [5] | [6]

CCc1cnc(C2=NC(C)(C(C)C)C(=O)N2)c(C(=O)O)c1 (stereo not given)
inactive: [1] | [2] | [3] | [4] | [5] | [6]

C[Si](Cn1cncn1)(c1ccc(F)cc1)c1ccc(F)cc1
active: [2] 12.6 µM and 10.9 µM | [3] 3.98 µM and 4.86 µM | [4] 8.92 µM and 9.69 µM | [5] 14.3 µM
inactive: [1] | [6]

O=C(Cc1ccccc1)c1ccccc1
inactive: [1] | [2] | [3] | [4] | [5] | [6]

CC[N+]1(C)CCCC(OC(=O)C(O)(c2ccccc2)c2ccccc2)C1 (stereo not given)
inactive: [1] | [2] | [3] | [4] | [5] | [6]

Cc1nnc(-c2ccccc2)c(=O)n1N
inactive: [1] | [2] | [3] | [4] | [5] | [6]

Nc1cc(Cl)cc(C(=O)O)c1Cl
inactive: [1] | [2] | [3] | [4] | [5] | [6]

CCOC(=O)c1cncn1C(C)c1ccccc1 (stereo not given)
inactive: [1] | [2] | [3] | [4] | [5] | [6]

O=C(N/N=C/c1ccc([N+](=O)[O-])o1)c1cc([N+](=O)[O-])cc([N+](=O)[O-])c1O
inactive: [1] | [2] | [4]

C=C(C)C(=O)OCCCCOC(=O)C(=C)C
inactive: [1] | [2] | [3] | [5]

CCC1CCC(=O)O1 (stereo not given)
inactive: [1] | [2] | [3] | [4] | [6]

O=C1NC(=O)C(=O)C(=O)N1
inactive: [1] | [2] | [3] | [4] | [5] | [6]

O=C([O-])c1ccccn1.O=C([O-])c1ccccn1.O=C([O-])c1ccccn1.[Cr+3]
inactive: [1] | [2] | [3] | [4] | [5] | [6]

O=C(CCl)CCl
active: [2] 0.864 µM | [3] 0.273 µM
inactive: [1] | [5] | [6]
inactive and 686 nM (active): [4]

COP(=O)(OC)OC(Br)C(Cl)(Cl)Br (stereo not given)
active: [2] 30.7 µM and 13.7 µM | [3] 13.7 µM | [4] 38.6 µM and 21.7 µM | [8] 68.7 µM and 61.1 µM
inactive: [1] | [7] | [6]

C=CCN1C[C@H](C)N([C@H](c2ccc(C(=O)N(CC)CC)cc2)c2cccc(OC)c2)C[C@H]1C
active: [2] 8.41 µM | [3] 13.3 µM | [4] 18.8 µM
inactive: [1] | [5] | [6]

CC(Oc1cc(Cl)c(Cl)cc1Cl)C(=O)O (stereo not given)
inactive: [1] | [2] | [3] | [4] | [5] | [6]

Cc1ccccc1
inactive: [1] | [2] | [3] | [4] | [5] | [6]

CCC[N+](CCC)(CCC)CCC
inactive: [1] | [2] | [3] | [4] | [5] | [6]

C=CC(=O)NC(C)(C)CC(C)=O
active: [3] 54.5 µM
inactive: [1] | [2] | [5] | [6]

O=C(O)C(F)(F)C(F)(F)C(F)(F)C(F)(F)C(F)(F)F
inactive: [1] | [2] | [4] | [5] | [6]

C1CCNCC1
inactive: [1] | [2] | [3] | [4] | [5] | [6]

CC(C)CCCCCCCOC(=O)c1ccccc1C(=O)OCCCCCCCC(C)C
inactive: [1] | [2] | [4] | [5] | [6]

O=C(Cc1ccccc1)OCCc1ccccc1
inactive: [1] | [5] | [6]
active: [2] 68.6 µM | [4] 61.1 µM

CCOc1cccc(C2(N3CCN(c4ccccc4)CC3)CCC(C)CC2)c1 (stereo not given)
inactive: [1] | [2] | [5] | [6]

CN(C)C(=O)Nc1cccc(OC(=O)NC(C)(C)C)c1
inactive: [1] | [2] | [4] | [5]

O=C(O)c1cc(I)cc(I)c1I
inactive: [1] | [2] | [3] | [4] | [5] | [6]

C[N+]1(CCF)[C@@H]2CC[C@H]1CC(OC(=O)C(O)(c1ccccc1)c1ccccc1)C2 (stereo not given in full)
inactive: [1] | [2] | [3] | [4] | [5] | [6]

OCCSSCCO
inactive: [1] | [2] | [3] | [4] | [6]

Nc1ccccc1C(=O)OCCc1ccccc1
inactive: [1] | [2] | [3] | [4] | [6]

NC(=O)CF
inactive: [1] | [2] | [3] | [4] | [5] | [6]

CC1(C)CC(=O)CC(C)(C)N1[O]
inactive: [1] | [2] | [3] | [5] | [6]

CC(C)(C)c1ccc(CCOc2ncnc3ccccc23)cc1
inactive: [1] | [2] | [3] | [4] | [5] | [6]

CNC(=O)Oc1cccc(N=CN(C)C)c1
active: [2] 54.5 µM | [3] 54.5 µM
inactive: [1] | [5]

CN1C[C@H](C(=O)N[C@]2(C)O[C@@]3(O)[C@@H]4CCCN4C(=O)[C@H](Cc4ccccc4)N3C2=O)C=C2c3cccc4[nH]cc(c34)C[C@H]21
inactive: [1] | [5] | [6]
active: [2] 21.1 µM and 48.8 µM and 22.6 µM | [3] 23.7 µM and 27.4 µM and 18 µM | [4] 9.44 µM and 13.7 µM and 10.1 µM

CCOC(=O)NC(O)C(Cl)(Cl)Cl (stereo not given)
inactive: [1] | [2] | [3] | [4] | [5] | [6]

CCCCC1C(=O)NC(=O)N(C2CCCCC2)C1=O (stereo not given)
inactive: [1] | [2] | [3] | [4] | [5] | [6]

CCCCC(CC)COC(=O)c1c(Br)c(Br)c(Br)c(Br)c1C(=O)OCC(CC)CCCC (stereo not given)
inactive: [1] | [2] | [3] | [4] | [5] | [6]

O=[N+]([O-])O[C@H]1CO[C@H]2[C@@H]1OC[C@H]2O[N+](=O)[O-]
inactive: [1] | [2] | [3] | [4] | [5] | [6]

CN[C@@H](C)[C@H](O)c1ccccc1
inactive: [1] | [2] | [4] | [5] | [6]

CN(C)c1ccc(N=O)cc1
active: [1] 39 µM and 43.6 µM | [2] 1.73 µM and 1.93 µM | [3] 546 nM and 1.93 µM | [4] 1.37 µM and 1.72 µM | [5] 12.3 µM and 43.6 µM | [6] 54.6 µM and 27.3 µM

CC(C)c1ccc(NC(=O)N(C)C)cc1
inactive: [1] | [2] | [5]
active: [3] 68.5 µM

Clc1ccccc1
inactive: [1] | [3] | [4] | [5] | [6]

COc1ccccc1N1CCNCC1
inactive: [1] | [3] | [4] | [5] | [6]

NCCc1cc(O)c(O)cc1O
inactive: [1] | [5] | [6]
active: [2] 23.7 µM

COc1ccc2c(c1OC)C(=O)O[C@H]2[C@@H]1c2cc3c(cc2CCN1C)OCO3
not listed: [2]
inactive: all other assays above

CC(Cc1ccccc1)NCc1ccccc1Cl (stereo not given)
inactive: [1] | [5] | [6]
active: [3] 15 µM | [4] 18.8 µM

O=C(NC(=O)c1cc(F)c(F)cc1Cl)Nc1cc(F)ccc1N1CCC(C(=O)O)CC1
inactive: [1] | [3] | [4] | [5] | [6]

O=C(O)C(F)(F)C(F)(F)C(F)(F)C(F)(F)C(F)(F)C(F)(F)C(F)(F)C(F)(F)F
inactive: [1] | [3] | [4] | [5]

CN(C1CCCCC1)C1CCCCC1
active: [3] 9.69 µM | [4] 17.2 µM
not listed: [2] | [6]
inactive: all other assays above
